We go through 71 molecules from PubChem BioAssay AID618 (Sanford-Burnham Center for Chemical Genomics, 2007).

SMILES strings stand for the structures. Out of some 87,000 compounds screened, about 540 (0.62%) were called active. The rule behind the calls is not given here. The list comes from a sample in which actives are over-represented; it also holds similar structures and randomly drawn compounds. Measured potencies and affinities stand elsewhere.

The experiment can be described thus: MT1-MMP gene expression reporter suppression – cell-based, luciferase reporter, luminescence (AID 618).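 Note: actives suppress MT1-MMP promoter-driven transcription so potencies describe inhibitors.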 Conditions: MT1-MMP promoter luciferase reporter cells. For orientation: Reporter assays use an easily measured gene product as a stand-in for the process of interest.
On to `O=C(O)c1ccccc1C(=O)N1CCN(c2cccc(Cl)c2)CC1`, for which the outcome was inactive.
Next, `Cc1ccc2c(c1)c1c3n2CCN(C(=O)Cn2c(-c4ccccc4)noc2=O)C3CCC1` (stereo unspecified): “inactive”; `Cc1ccc(NC2=NC(c3ccc(O)cc3)n3c(nc(C)cc3=O)N2)cc1` (stereo unspecified): “inactive”; `Clc1ccc(-c2nc(N3CCCCC3)nc3ccccc23)cc1`: “inactive”.
On to `CCOc1ccccc1OCC(=O)OCC(=O)Nc1ncc(Cl)cc1Cl`, for which the call was inactive.
In the case of `Cc1cc(NC(=O)COC(=O)[C@H](Cc2c[nH]c3ccccc23)NC(=O)c2ccc(F)cc2)no1`, the result was inactive.
The result for `C=CC(O)(C#CCN(CC)CC)c1ccccc1` (stereo unspecified) reads “inactive”; that for `Cc1ccc2nc3sc(C(=O)N4CCOCC4)c(N)c3cc2c1`, “active”; that for `CCn1nc(C(=O)NC2=NCCS2)c2ccccc2c1=O`, “inactive”.
On to `COCc1nnc(NC(=O)c2cc(Cl)ccc2OC)s1`, for which the molecule was classed as inactive.
Next, `O=C(O)c1cccc(-c2nnn(Cc3ccccc3)n2)c1`: “inactive”.
Consider `Cc1nc2sc(C(c3cccs3)N3CCN(c4ccccc4)CC3)c(O)n2n1` (stereo unspecified), for which the call was inactive.
As for `COc1ccc2c(c1)Sc1ccccc1N2CCN(C)C`, the molecule was classed as active.
Next, `COc1cc(/C=N/NC(=O)CCc2c(C)n[nH]c2C)ccc1O`: “inactive”.
The result for `COc1ccc(NC(=O)N2c3ccccc3CC2C)cc1OC` (stereo unspecified) reads “inactive”; that for `Cc1sc2nc(SCC(=O)N3CCCC3)[nH]c(=O)c2c1C`, “inactive”; that for `CCCN=Cc1c(CCC)[nH]n(-c2nc3ccccc3s2)c1=O`, “inactive”.
The result for `COc1ccc(/C=N\n2nnc3ccccc32)cc1` reads “active”; that for `COc1ccc(-c2nc(-c3ccccc3)no2)c(OC)c1`, “active”.
Regarding `CC(C(=O)NC(=O)NC1CCCCC1)N1CCN(c2ccccn2)CC1` (stereo unspecified), the outcome was inactive.
`Cc1cccc(N2CCN(C(=O)c3ccncc3)CC2)c1C`: the molecule was classed as inactive.
For the molecule `O=C(NCCc1nc2ccccc2[nH]1)c1ccc(F)cc1`, the outcome was inactive.
With `O=C(Nc1cc(C(F)(F)F)ccc1N1CCCCC1)c1ccco1`, the outcome was inactive.
Next, `CCCCOc1ccccc1C1NC(=O)NC(C)=C1C(=O)OCCOCC` (stereo unspecified): “inactive”; `Cc1nn(C)cc1C=NCCOCc1ccccc1`: “inactive”; `O=C1CCCC2=C1C(Cc1ccccc1)C1=C(CCCC1=O)O2`: “inactive”.
For `CCc1ccc2oc(-c3cc(N)ccc3Cl)nc2c1`, the molecule was classed as inactive.
For the molecule `O=C(O)c1n[nH]c2c1CCCCC2`, the molecule was called inactive.
With `Cc1ccc(C(=O)c2c(C)oc3c2C(=O)C(=O)c2ccccc2-3)cc1`, the call was inactive.
On to `CCOC(=O)c1c(C)c(C(=O)NC2CCCCC2)c(C)n1CC`, for which the outcome was inactive.
For the molecule `C=CCN1C(=NC(=O)CCCC(=O)O)SC2CS(=O)(=O)CC21` (stereo unspecified), the outcome was inactive.
On to `CN(C)c1ccc(C(=O)C(O)c2ccccc2)cc1` (stereo unspecified), for which the molecule was called inactive.
For the molecule `O=C1CCC([N+](=O)[O-])C(c2ccccc2Cl)N1` (stereo unspecified), the molecule was classed as inactive.
As to `COc1ccc(-c2ccc(-c3noc(-c4ccc(OC)c(OC)c4)n3)c(OC)n2)cc1`, the molecule was called inactive.
Turning to `Cc1ccnc(SCC(=O)N2CCN(c3ccccc3)CC2)n1`, the result was inactive.
On to `COc1ccccc1NC(=O)CSc1nccc(=O)[nH]1`, for which the outcome was inactive.
Regarding `CCOC(=O)c1[nH]c2c(c1C)C(=O)CC(c1ccco1)C2` (stereo unspecified), the molecule was classed as active.
Take `CCn1cc(C(=O)N2CCc3ccccc3C2)c(=O)c2cc(S(=O)(=O)N3CCCCC3)ccc21`: the outcome was inactive.
On to `COc1cc(C2CC(=O)c3c([nH]c(C(=O)OCCOC(C)C)c3C)C2)cc(OC)c1OC` (stereo unspecified), for which the molecule was classed as inactive.
On to `CCOC(=O)N1CCN(C(=O)c2ccccc2-c2ccccc2)CC1`, for which the call was active.
Turning to `CCC1(C)Cc2c(sc3nn[nH]c(=O)c23)CO1` (stereo unspecified), the molecule was classed as inactive.
The result for `CC(=O)NCCOc1cccc(OCCNC(C)=O)c1` reads “inactive”; that for `CN1/C(=C/C=N/n2cnnc2)C(C)(C)c2ccccc21`, “inactive”.
With `CSc1cc(-c2ccccc2)n(Cc2ccccc2Cl)c(=O)c1C#N`, the molecule was classed as active.
Next, `O=C1/C(=C\c2ccc3ccccc3c2)CCCc2ccccc21`: “inactive”; `CC(=O)N1CCn2c3c(c(=O)c4cc(C)ccc42)CCC31` (stereo unspecified): “inactive”; `O=C(NCC1CCCCC1)C1CCN(C(=O)NC2CCCCC2)CC1`: “inactive”.
Take `Cc1ccc(C(=O)c2nocc2C(=O)c2cccs2)cc1`: the result was inactive.
Consider `O=C(CCN1C(=O)C2C3C=CC(C3)C2C1=O)N1CCN(c2ccccc2Cl)CC1` (stereo unspecified), for which the outcome was inactive.
Next, `Cc1cc(C)nc(N2CCN(c3nc(C)nc4c3oc3ccccc34)CC2)n1`: “inactive”; `O=C(Cn1c(NCCO)nc2ccccc21)c1cccs1`: “inactive”.
On to `Cc1ccc(NC(=O)c2c(C)nc(Nc3nc4ccccc4o3)nc2C)cc1`, for which the molecule was classed as inactive.
As for `Nc1ccc2c(c1)C(=O)C(=O)c1ccccc1-2`, the result was active.
Turning to `CCOCc1nnc(NC(=O)CCc2ccccc2)s1`, the molecule was called inactive.
Take `CCCCS(=O)(=O)/C=C\C1C2C=CC(C2)C1S(=O)(=O)CCCC` (stereo unspecified): the result was inactive.
For the molecule `COc1ccc(-c2nc3ccccc3s2)cc1O`, the molecule was called active.
Regarding `O=C(O)c1ccc(C(=O)Nc2cccc(NC(=O)C3CCCO3)c2)cc1` (stereo unspecified), the outcome was inactive.
`O=C(Nc1nnc(C(F)(F)F)s1)C1COc2ccccc2O1` (stereo unspecified): the result was inactive.
As for `Nc1cccc(-c2nc3ccc(N)cc3s2)c1`, the call was active.
Next, `C=CCn1c(SCC(=C)C)nc2c1c(=O)[nH]c(=O)n2C`: “inactive”; `COc1cccc(NC(=O)CCN2C(=O)c3ccccc3S2(=O)=O)c1`: “inactive”; `O=C1/C(=C\Nc2ccc(OC(F)(F)F)cc2)CCN1c1ncccn1`: “inactive”.
In the case of `COc1ccccc1OCCSc1nnnn1-c1ccc(C)cc1`, the call was inactive.
For the molecule `Cc1c(NC(=O)c2cnn3c2NC(c2ccc(Br)cc2)CC3C(F)(F)F)c(=O)n(-c2ccccc2)n1C` (stereo unspecified), the outcome was inactive.
As to `C=CCn1c(SCC(=O)c2ccccc2)nnc1-c1cc2ccccc2o1`, the call was inactive.
As to `COCCn1c(C)cc(C(=O)COC(=O)c2ccc(-n3nc(C)cc3C)cc2)c1C`, the call was inactive.
Regarding `CN(C)CCCN1c2ccccc2Sc2ccccc21`, the molecule was called inactive.
As for `CC(=O)c1ccc(N=Cc2c(O)n(-c3cc(Cl)ccc3N3CCOCC3)c(=O)c3ccccc23)cc1`, the molecule was classed as inactive.
With `O=c1c2ccccc2nc2c3ccccc3c3nncn3n12`, the result was inactive.
Take `CC(=O)c1ccc(NC(=O)CSc2nnc(NC(=O)CN3CCOCC3)s2)cc1`: the molecule was classed as inactive.
With `CC1=CC(C)(C)Nc2ccc(OC(=O)CN3C(=O)C4CCCCC4C3=O)cc21` (stereo unspecified), the result was inactive.
